Experiment [1] can be described thus: qHTS assay to identify small molecule agonists of the peroxisome proliferator-activated receptor delta (PPARd) signaling pathway - cell viability counter screen (AID 743211). Note: nearly all actives have a fitted effect of over 55% in size. Note: potency is the fitted concentration of half-maximal effect. Summed up:
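Tox21 library compounds, delivered in DMSO, were incubated 17 h with PPARd-bla HEK293H cells; cytotoxicity was taken from CellTiter-Glo luminescence read 30 min after reagent addition.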
In general terms: qHTS replaces the single test concentration by a dilution series.

Experiment [2] addresses Peroxisome proliferator-activated receptor delta (Homo sapiens) (UniProt Q03181). Put plainly: qHTS assay to identify small molecule agonists of the peroxisome proliferator-activated receptor delta (PPARd) signaling pathway (AID 743212; calls by dose curve). The method in brief: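 Beta-lactamase reporter readout: a ratiometric FRET signal from the LiveBLAzer substrate after 2 h at room temperature. Compound exposure at 37 °C in PPARδ-bla HEK293H cells driven by an upstream activator sequence.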

Experiment [3] is described as follows: qHTS assay to identify small molecule antagonists of the peroxisome proliferator-activated receptor delta (PPARd) signaling pathway - cell viability counter screen (AID 743213). Note: nearly all actives have a fitted effect of over 50% in size. Note: potency is the fitted concentration of half-maximal effect. Summed up: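 Agonist-stimulated (L165041, 300 nM final) HEK293H PPARd UAS-bla cells are exposed to compounds for 17 h at 37 C, and ATP-based luminescence (CellTiter-Glo) from the same wells reports cytotoxicity.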

The target in experiment [4] is Peroxisome proliferator-activated receptor delta (Homo sapiens) (UniProt Q03181). Nature of the experiment: qHTS assay to identify small molecule antagonists of the peroxisome proliferator-activated receptor delta (PPARd) signaling pathway (AID 743215; active = well fitted inhibition curve with a large enough effect in the signal ratio in the repeat runs, not every such curve was filed as active; the % refers to the signal ratio; note: potency is the fitted concentration of half-maximal effect). Summed up: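 HEK293H GeneBLAzer PPARd UAS-bla reporter cells; cpd + L165041 300 nM final, 17 h 37 C; LiveBLAzer B/G FRET substrate 2 h RT; fluorescence intensity read-out. Antagonist mode.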
Sequence of Peroxisome proliferator-activated receptor delta (Homo sapiens) (Q03181 whole entry, looked up): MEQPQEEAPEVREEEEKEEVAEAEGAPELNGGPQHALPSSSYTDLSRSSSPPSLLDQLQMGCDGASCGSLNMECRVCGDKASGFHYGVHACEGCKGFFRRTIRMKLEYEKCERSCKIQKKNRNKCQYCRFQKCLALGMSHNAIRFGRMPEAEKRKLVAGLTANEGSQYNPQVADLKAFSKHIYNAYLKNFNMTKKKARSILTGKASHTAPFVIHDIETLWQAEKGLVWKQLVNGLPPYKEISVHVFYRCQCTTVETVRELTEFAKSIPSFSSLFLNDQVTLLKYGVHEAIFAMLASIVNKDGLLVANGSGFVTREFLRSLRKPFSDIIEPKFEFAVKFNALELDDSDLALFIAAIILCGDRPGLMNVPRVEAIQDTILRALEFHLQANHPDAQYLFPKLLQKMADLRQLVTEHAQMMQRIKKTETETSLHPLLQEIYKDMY

Experiment [5] is described as follows: qHTS assay to identify small molecule agonists of the farnesoid-X-receptor (FXR) signaling pathway - cell viability counter screen (AID 743218). Note: nearly all actives have a fitted effect of over 45% in size. Note: potency is the fitted concentration of half-maximal effect. The method in brief:
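Luminescence from CellTiter-Glo, read after 30 min at RT, reports viability of GeneBLAzer FXR-UAS-bla HEK 293T cells treated 16 h with compounds in the wells used for the beta-lactamase reporter.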

Experiment [6] is described as follows: qHTS assay to identify small molecule antagonists of the farnesoid-X-receptor (FXR) signaling pathway - cell viability counter screen (AID 743221; active = well fitted cell-killing curve with a large enough effect in the repeat runs, not every such curve was filed as active; note: nearly all actives have a fitted effect of over 50% in size; note: potency is the fitted concentration of half-maximal effect). Summed up:
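Cytotoxicity is taken from ATP luminescence (CellTiter-Glo, 30 min, room temperature) in FXR-bla HEK 293T cells previously incubated 16 h at 37 C with compound and chenodeoxycholic acid at 50 uM final.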

Experiment [7] concerns the target Vitamin D3 receptor (Homo sapiens) (UniProt P11473). Put plainly: qHTS assay to identify small molecule agonists of the vitamin D receptor (VDR) signaling pathway (AID 743222; calls by dose curve). Summed up: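 Beta-lactamase reporter readout (LiveBLAzer B/G FRET, 2 h RT) in VDR-bla cells after 16 h compound treatment at 37C, 5% CO2; cells pre-incubated 4 h before pin transfer of DMSO solutions.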

Experiment [8] has the same target. Nature of the experiment: qHTS assay to identify small molecule antagonists of the vitamin D receptor (VDR) signaling pathway (AID 743223; active = well fitted inhibition curve with a large enough effect in the signal ratio in the repeat runs, not every such curve was filed as active; the % refers to the signal ratio). The method in brief: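 Quantitative HTS in VDR-bla reporter cells stimulated with 1alpha,25-dihydroxyvitamin D3, 3 nM final. Compound exposure 16 h, 37C, 5% CO2. Read-out: beta-lactamase FRET substrate fluorescence, 2 h RT.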

The nature of experiment [9]: qHTS assay to identify small molecule antagonists of the vitamin D receptor (VDR) signaling pathway - cell viability counter screen (AID 743225). Note: nearly all actives have a fitted effect of over 50% in size. Note: potency is the fitted concentration of half-maximal effect. The method in brief: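 Same-well multiplex: following 16 h treatment of HEK 293T cells carrying a UAS-driven beta-lactamase reporter with compound and agonist (3 nM final), and a 2 h FRET substrate step, CellTiter-Glo was added and luminescence read after 30 min.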

Experiment [10] is described as follows: qHTS assay to identify small molecule agonists of the endoplasmic reticulum stress response signaling pathway (AID 1159516; active = well fitted activation curve with a large enough effect in the signal ratio in the repeat runs, not every such curve was filed as active; the % refers to the signal ratio). The method in brief: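 HeLa ESRE-bla reporter line; cpd 5 h, 37 C/5% CO2; LiveBLAzer B/G FRET substrate 2 h RT; ex 405, em 460/530 nm.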
A short description of experiment [11]: qHTS assay to identify small molecule agonists of the endoplasmic reticulum stress response signaling pathway - cell viability counter screen (AID 1159517; calls by dose curve; note: nearly all actives have a fitted effect of over 50% in size; note: potency is the fitted concentration of half-maximal effect). Summed up:
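ESRE-bla HeLa cells (1,500/well) were plated overnight at 37 C and exposed to compounds for 5 hr. After the 2 hr beta-lactamase substrate read, CellTiter-Glo went into the same wells, and luminescence was read after 30 min at room temperature.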

Experiment [12] can be described thus: qHTS assay to identify small molecule antagonists of the retinoid-related orphan receptor gamma (ROR-gamma) signaling pathway - cell viability counter screen (AID 1159520). Note: nearly all actives have a fitted effect of over 50% in size. Note: potency is the fitted concentration of half-maximal effect. Summed up: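 Cytotoxicity was read from cellular ATP (CellTiter-Glo luminescence) after 16 hr at 37 C with 1 uM doxycycline induction. The inducer was added 2 hr after compound transfer to Tet-on ROR gamma CHO cells.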

The nature of experiment [13]: qHTS assay to identify small molecule agonists of the AP-1 signaling pathway - cell viability counter screen (AID 1159525; calls by dose curve; note: nearly all actives have a fitted effect of over 55% in size; note: potency is the fitted concentration of half-maximal effect). Summed up:
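Intracellular ATP by Cell Titer Glo luminescence (30 min, RT) in the same ME-180 AP-1-bla wells after the 5 h compound exposure at 37 °C. Normalised to tetra n-octyl ammonium bromide and DMSO controls.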

Experiment [14] in a line: qHTS assay to identify small molecule agonists of the AP-1 signaling pathway (AID 1159526; calls by dose curve).
For experiment [15], the target named is Retinoic acid receptor RXR-alpha (Homo sapiens) (UniProt P19793). Put plainly: qHTS assay to identify small molecule agonists of the RXR signaling pathway (AID 1159527; calls by dose curve; note: nearly all actives have a fitted effect of over 35% in size; note: potency is the fitted concentration of half-maximal effect). The method in brief:
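Compounds in DMSO were added to RXR-alpha-UAS-bla HEK 293T cells kept in 2% charcoal-stripped serum, and incubated 16 hr at 37 C with 5% CO2. Reporter signal came from a 2 hr B/G FRET substrate step.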

Experiment [16] is described as follows: qHTS assay to identify small molecule agonists of the vitamin D receptor (VDR) signaling pathway - cell viability counter screen (AID 743224). Note: nearly all actives have a fitted effect of over 50% in size. Note: potency is the fitted concentration of half-maximal effect. The method in brief:
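Cytotoxicity counter screen: VDR-bla cells, 16 h compound exposure at 37C, 5% CO2; CellTiter-Glo luminescence, 30 min RT, same wells as bla read.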

Experiment [17] addresses Nuclear receptor ROR-gamma (Homo sapiens) (UniProt P51449). Nature of the experiment: qHTS assay to identify small molecule antagonists of the retinoid-related orphan receptor gamma (ROR-gamma) signaling pathway (AID 1159521; note: nearly all actives have a fitted effect of over 50% in size; note: potency is the fitted concentration of half-maximal effect). Summed up:
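Inducible-expression reporter assay: doxycycline (1 uM final) switched on RORγ in CHO cells bearing a ROR response element-luciferase construct, with test compounds present from 2 h beforehand. Decreased luminescence after 16 h defined antagonist activity.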

Experiment [18] deals with Bile acid receptor (Homo sapiens) (UniProt Q96RI1). Nature of the experiment: qHTS assay to identify small molecule antagonists of the farnesoid-X-receptor (FXR) signaling pathway (AID 743217; active = well fitted inhibition curve with a large enough effect in the signal ratio in the repeat runs, not every such curve was filed as active; the % refers to the signal ratio). The method in brief:
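Read-out: beta-lactamase FRET fluorescence (LiveBLAzer B/G substrate, 2 h, room temperature) in GeneBLAzer FXR-UAS-bla HEK 293T cells. Compounds were co-dosed with 50 uM chenodeoxycholic acid (final) and incubated 16 h at 37 °C.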

For experiment [19] the target is unchanged. Put plainly: qHTS assay to identify small molecule agonists of the farnesoid-X-receptor (FXR) signaling pathway (AID 743220; active = well fitted activation curve with a large enough effect in the signal ratio in the repeat runs, not every such curve was filed as active; the % refers to the signal ratio). Summed up:
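FXR-UAS-bla HEK 293T cells carrying a UAS-driven beta-lactamase reporter were plated for 5 h at 37C/5% CO2, then exposed to DMSO-dissolved Tox21 10K compounds for 16 h at 37C. A LiveBLAzer B/G FRET substrate was loaded for 2 h at room temperature before fluorescence reading.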

We go through 10 compounds from PubChem BioAssay (Tox21).

Molecules are shown by their SMILES. Results filed as inconclusive are left out. Calls of active or inactive are those of the source. Unless noted, calls come from the whole dose curve; as a rule, active = well fitted curve in the direction sought with a large enough effect in the repeat runs; inconclusive = weak or mixed curves; inactive = no such curve, though single readings can be large; an effect the other way counts as inactive or inconclusive.

Sequence of Bile acid receptor (Homo sapiens) (Q96RI1 whole entry, looked up): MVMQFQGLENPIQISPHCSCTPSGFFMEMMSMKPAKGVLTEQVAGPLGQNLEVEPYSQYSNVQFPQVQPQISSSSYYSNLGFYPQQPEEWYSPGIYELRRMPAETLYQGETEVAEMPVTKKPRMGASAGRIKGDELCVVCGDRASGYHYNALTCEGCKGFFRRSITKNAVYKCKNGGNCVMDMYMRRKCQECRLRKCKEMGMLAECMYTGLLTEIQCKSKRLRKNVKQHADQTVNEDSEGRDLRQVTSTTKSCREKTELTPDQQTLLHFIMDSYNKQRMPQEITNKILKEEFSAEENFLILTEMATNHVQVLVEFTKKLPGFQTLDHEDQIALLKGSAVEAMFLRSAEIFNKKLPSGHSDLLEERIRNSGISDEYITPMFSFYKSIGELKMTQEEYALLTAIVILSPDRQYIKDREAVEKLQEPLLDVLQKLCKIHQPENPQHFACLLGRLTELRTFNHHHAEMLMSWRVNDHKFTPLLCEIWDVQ
Sequence of Vitamin D3 receptor (Homo sapiens) (P11473 whole entry, looked up): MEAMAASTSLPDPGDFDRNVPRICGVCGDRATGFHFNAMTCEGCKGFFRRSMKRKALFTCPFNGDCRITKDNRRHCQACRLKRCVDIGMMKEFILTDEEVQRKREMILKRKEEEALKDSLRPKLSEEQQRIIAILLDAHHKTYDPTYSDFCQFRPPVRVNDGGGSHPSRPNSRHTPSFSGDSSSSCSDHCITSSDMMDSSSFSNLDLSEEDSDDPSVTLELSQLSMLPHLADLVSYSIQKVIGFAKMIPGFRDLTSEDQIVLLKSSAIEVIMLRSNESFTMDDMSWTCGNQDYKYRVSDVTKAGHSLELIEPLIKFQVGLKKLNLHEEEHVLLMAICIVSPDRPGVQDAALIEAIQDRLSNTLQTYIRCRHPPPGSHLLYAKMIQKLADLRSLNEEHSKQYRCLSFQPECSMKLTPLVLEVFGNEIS
Sequence of Retinoic acid receptor RXR-alpha (Homo sapiens) (P19793 whole entry, looked up): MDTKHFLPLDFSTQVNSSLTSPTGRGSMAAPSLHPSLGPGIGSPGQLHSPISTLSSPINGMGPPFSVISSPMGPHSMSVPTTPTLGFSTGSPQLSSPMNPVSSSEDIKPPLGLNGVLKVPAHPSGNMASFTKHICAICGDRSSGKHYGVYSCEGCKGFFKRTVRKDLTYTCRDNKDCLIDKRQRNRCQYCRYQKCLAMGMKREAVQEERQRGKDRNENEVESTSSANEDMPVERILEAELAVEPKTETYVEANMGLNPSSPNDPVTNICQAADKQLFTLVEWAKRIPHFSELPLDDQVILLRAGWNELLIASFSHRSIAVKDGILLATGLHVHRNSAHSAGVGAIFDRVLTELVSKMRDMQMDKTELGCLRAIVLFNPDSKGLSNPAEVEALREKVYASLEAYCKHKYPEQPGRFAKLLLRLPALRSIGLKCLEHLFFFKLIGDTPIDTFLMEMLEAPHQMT

As for `CNC(=O)Oc1cc(C)cc(C(C)C)c1`, the Potency entry in experiment [1], in experiment [2], in experiment [3], in experiment [4], in [5] and in experiment [6] was “inactive” in each case. The Potency entry in experiment [7], in experiment [8], in experiment [9], in [10], in experiment [11] and in [12] was “inactive” throughout. Moreover, the Potency entry in experiment [13] and in experiment [14] was “inactive” in each case. In addition, the Potency in [15] was 11 µM (active).

As for `CCC[CH2][Sn]([CH2]CCC)([CH2]CCC)[O][Sn]([CH2]CCC)([CH2]CCC)[CH2]CCC`, the Potency in experiment [1] is 0.676 µM (active); in experiment [3] it was 0.759 µM (active); in experiment [5], 0.479 µM (active); in experiment [6] it was 1.2 µM (active); in experiment [16], 0.603 µM (active); in [9] it was 0.852 µM (active). The Potency in [11] was 0.269 µM (active); in experiment [12] it was 0.336 µM (active); in [17], 0.168 µM (active); in [13] it was 0.537 µM (active).

With `CC(=O)[O-].CC(=O)[O-].CC(=O)[O-].[Cr+3]`, the Potency result in experiment [1], in experiment [3], in experiment [5], in experiment [16], in experiment [9] and in experiment [10] was “inactive” throughout. Besides, the Potency result in experiment [11], in [12], in [13] and in [15] was “inactive” throughout.

Consider `CNC(=O)/C=C(\C)OP(=O)(OC)OC`, for which the Potency result in experiment [2], in experiment [3], in experiment [4], in experiment [18], in experiment [19] and in [7] was “inactive” throughout. The Potency result in [8], in [16], in experiment [9], in experiment [10], in experiment [11] and in experiment [12] was “inactive” in each case. The Potency result in experiment [14] is “inactive”.

Consider `Cc1ccccc1OP(=O)(Oc1ccccc1C)Oc1ccccc1C`, for which the Potency entry in experiment [2], in experiment [5], in [19], in experiment [6], in experiment [8] and in experiment [10] was “inactive” in each case. Also, the Potency entry in [11] and in experiment [13] was “inactive” in each case. The Potency in experiment [17] was 54.7 µM (active).

For the compound `CCCCC(CC)COC(=O)c1ccccc1C(=O)OCC(CC)CCCC` (stereo not drawn), the Potency entry in experiment [4], in experiment [10], in [12], in experiment [13] and in [14] was “inactive” in each case.

For `Nc1nc(N)c(N)c(N)n1`, the Potency result in experiment [3], in experiment [5], in [6], in [8], in experiment [9] and in experiment [11] was “inactive” each time. Further, the Potency result in experiment [12], in experiment [17], in experiment [13] and in [14] was “inactive” throughout.

On to `CCN1CCC2(CC1)COc1cc3c(cc12)N(C(=O)c1ccc(-c2ccc(-c4nnc(C)o4)cc2C)cc1)CC3`, for which the Potency was 9.01 µM (active) in experiment [1]; 6.38 µM (active) in [3]; 18 µM (active) in [4]; 14.3 µM (active) in experiment [5]; 45.2 µM (active) in experiment [6]; 35.9 µM (active) in experiment [16]. The Potency in experiment [9] is 20.2 µM (active); in experiment [11] it was 50.7 µM (active); in [12] it was 28.3 µM (active); in experiment [17], 2 µM (active); in [13], 45.2 µM (active).

For the compound `CCO/N=C(\CC)C1=C(O)CC(c2c(C)cc(C)cc2C)CC1=O` (stereo not drawn), the Potency result in experiment [1], in experiment [19], in [10], in [11], in experiment [17] and in experiment [13] was “inactive” throughout. In addition, the Potency entry in experiment [14] was “inactive”.

As to `ClC1=C(Cl)[C@]2(Cl)[C@@H]3[C@H]4C[C@H]([C@@H]5O[C@H]45)[C@@H]3[C@@]1(Cl)C2(Cl)Cl`, the Potency result in [6], in experiment [8], in experiment [9], in experiment [10], in experiment [11] and in [12] was “inactive” in each case. Moreover, the Potency in [16] was 43.6 µM (active); in experiment [17] it was 27.3 µM (active).
